# Test results as given in PubChem BioAssay (Tox21).
# Values joined by “and” are separate entries in the source; they are usually repeats but may differ in a detail not shown here. Equal entries are not always repeated. Inconclusive results are not listed. Values without a mark were called inactive. Active and inactive are the calls of the source. Unless noted, calls come from the whole dose curve; as a rule, active = well fitted curve in the direction sought with a large enough effect in the repeat runs; inconclusive = weak or mixed curves; inactive = no such curve, though single readings can be large; an effect the other way counts as inactive or inconclusive.
# Test system: not listed separately
# Experiment: qHTS assay to identify small molecule agonists of the retinoic acid receptor (RAR) signaling pathway (AID 1159553); note: potency is the fitted concentration of half-maximal effect
# Conditions: C3RL4 RARE luciferase reporter, agonist, 6 h; series mostly up to 73.3 µM; activation: at the top concentration
# Procedure, shortened: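 6 hr compound exposure (DMSO vehicle) of overnight-plated C3RL4 RARE-luc cells at 37 C; luminescence quantified after 30 min RT with luciferase reagent.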
# % is set by controls: 0 for no effect and ±100 for the full control effect.
Structure (SMILES),Potency,activation
O=C(Nc1ccc(Cl)cc1)Nc1ccc(Cl)c(Cl)c1,3.06 µM (active) and 3.35 µM (active),–
O=C(/C=C/c1ccccc1)OCc1ccccc1,30.6 µM (active) and 29.8 µM (active),–
Cc1cccc(N(C)C(=S)Oc2ccc3ccccc3c2)c1,2.43 µM (active) and 13.3 µM (active),–
O=C(c1ccccc1)c1ccc(O)cc1O,–,10.9%
COc1cccc2c1C(=O)c1c(O)c3c(c(O)c1C2=O)C[C@@](O)(C(=O)CO)C[C@@H]3O[C@H]1C[C@H](N)[C@H](O)[C@H](C)O1,inactive,–
O=C(Nc1ccc([N+](=O)[O-])cc1Cl)c1cc(Cl)ccc1O,43.3 nM (active) and 82 nM (active),–
Cc1cc2nc3c(=O)[nH]c(=O)nc-3n(C[C@H](O)[C@H](O)[C@H](O)CO)c2cc1C,inactive,–
OC1CCCCCCCCCCC1,inactive,–
O=C(O)c1ccccc1Nc1cccc(C(F)(F)F)c1,inactive,–
Nc1ccc(Nc2ccccc2)cc1,inactive,–
Nc1ccccc1N,1.25 µM (active) and 1.72 µM (active),–

# Test system: not listed separately
# Experiment: qHTS assay to identify small molecule antagonists of the estrogen related receptor (ERR) signaling pathway - cell viability counter screen (AID 1224818); note: potency is the fitted concentration of half-maximal effect
# Conditions: ERR reporter cell line viability counter screen; series mostly up to 46.1 µM; viability change, negative = cytotoxic: at the top concentration
# Procedure, shortened: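 Compounds dissolved in DMSO were applied to ERR cells seeded at 2,000 per well 6 h earlier. Cell viability followed 17.5 h later via 30-min CellTiter-Fluor fluorescence.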
Structure (SMILES),"viability change, negative = cytotoxic",Potency
CC(=O)O[C@]1(C(C)=O)CC[C@H]2[C@@H]3C=C(Cl)C4=CC(=O)[C@@H]5C[C@@H]5[C@]4(C)[C@H]3CC[C@@]21C,-12.6%,–
Cc1c(OCC(F)(F)F)ccnc1CS(=O)c1nc2ccccc2[nH]1 (stereo unspecified),-13.7%,–
CN(C)CCN(Cc1cccs1)c1ccccn1,11.2%,–
CC(C)OC(=O)C(C)(C)Oc1ccc(C(=O)c2ccc(Cl)cc2)cc1,2.09%,–
CNCCCC12CCC(c3ccccc31)c1ccccc12,-13.7%,–
COC(=O)C1=C(C)NC(C)=C(C(=O)OCCN(C)Cc2ccccc2)C1c1cccc([N+](=O)[O-])c1 (stereo unspecified),–,23.7 µM (active)
CN(C)CCC=C1c2ccccc2CCc2ccccc21,-2.22%,–
Nc1ccccc1N,-15.4% [at 92.2 µM],–

# Test system: not listed separately
# Experiment: qHTS assay to identify small molecule agonists of the estrogen related receptor (ERR) signaling pathway (AID 1224820)
# Conditions: ERR reporter cell line, luciferase agonist mode; series mostly up to 46.1 µM; activation: at the top concentration
# Procedure, shortened: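 Luminescence readout (One-Glo, 30 min RT) from NTP-supplied ERR cell line exposed to compounds for 18 h at 37 C. Cells seeded 2,000 per well and pre-incubated 6 h before pin-tool compound transfer.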
row,Structure (SMILES),activation
1,CCCCc1oc2ccccc2c1C(=O)c1cc(I)c(OCCN(CC)CC)c(I)c1,-56.8%
2,Nc1ncn([C@@H]2O[C@H](CO)[C@@H](O)[C@H]2O)c(=O)n1,-77.7%
3,Cc1c(OCC(F)(F)F)ccnc1CS(=O)c1nc2ccccc2[nH]1 (stereo unspecified),4.85%

# Test system: estrogen-related receptor alpha (ERRalpha) with PGC-1alpha coactivator, human
# Experiment: qHTS assay to identify small molecule antagonists of the estrogen related receptor signaling pathway with the pleiotropic PPARgamma coactivator (PGC) (AID 1224821; calls by dose curve; note: nearly all actives have a fitted effect of over 50% in size; note: potency is the fitted concentration of half-maximal effect;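 for activity change, negative = inhibition: lower luminescence signal means antagonism of PGC/ERR signalling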)
# Conditions: ERR/PGC reporter cell line, luciferase, antagonist mode; series mostly up to 46.1 µM; activity change, negative = inhibition: at the top concentration
# Procedure, shortened: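 PGC/ERR reporter cells; 6 h pre-incubation 37 C/5% CO2; pin-tool compound in DMSO, 18 h 37 C; One-Glo added, 30 min RT; luminescence read. qHTS antagonist mode.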
Structure (SMILES),"activity change, negative = inhibition",Potency
CCCCc1oc2ccccc2c1C(=O)c1cc(I)c(OCCN(CC)CC)c(I)c1,-18%,–
Nc1ncn([C@@H]2O[C@H](CO)[C@@H](O)[C@H]2O)c(=O)n1,–,3.1 µM (active)
Cc1c(OCC(F)(F)F)ccnc1CS(=O)c1nc2ccccc2[nH]1 (stereo unspecified),32.5%,–

# Test system: not listed separately
# Experiment: qHTS assay to identify small molecule antagonists of the estrogen related receptor signaling pathway with the pleiotropic PPARgamma coactivator (PGC) cell viability counter screen (AID 1224822; note: potency is the fitted concentration of half-maximal effect)
# Conditions: ERR/PGC reporter cell line viability counter screen; series mostly up to 46.1 µM; viability change, negative = cytotoxic: at the top concentration
# Procedure, shortened: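 Counter screen for cell viability: PGC/ERR cells, 6 h pre-incubation after plating, 17.5 h compound exposure at 37 C, fluorescence from CellTiter-Fluor after 30 min.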
Structure (SMILES),"viability change, negative = cytotoxic",Potency
CC(=O)O[C@]1(C(C)=O)CC[C@H]2[C@@H]3C=C(Cl)C4=CC(=O)[C@@H]5C[C@@H]5[C@]4(C)[C@H]3CC[C@@]21C,-7.71%,–
Cc1c(OCC(F)(F)F)ccnc1CS(=O)c1nc2ccccc2[nH]1 (stereo unspecified),-5.63%,–
CN(C)CCN(Cc1cccs1)c1ccccn1,12.5%,–
CC(C)OC(=O)C(C)(C)Oc1ccc(C(=O)c2ccc(Cl)cc2)cc1,4.34%,–
COC(=O)C1=C(C)NC(C)=C(C(=O)OCCN(C)Cc2ccccc2)C1c1cccc([N+](=O)[O-])c1 (stereo unspecified),–,23.7 µM (active)
CN(C)CCC=C1c2ccccc2CCc2ccccc21,-20.6%,–
